# Measured values reported in ChEMBL document CHEMBL3988442, “University of Dundee, Small-Polar-MMV Screening Library” (2021).
# About 1,000 (1.4%) of roughly 69,000 compounds showed an effect of 50% or more. The full list was thinned out, with strong results kept by preference.
# System: Leishmania donovani
# Experiment: Leishmania intramacrophage assay
# Format: functional, organism-based
# Design: scale not given: in the data most compounds retested in dose-response had high values
smiles,measurement,setting,value
CN(C)S(=O)(=O)N1CCC(Oc2ccc(C#N)cc2)CC1,Percent Effect,"30 µM, 30.03 µM",23.32%
CN(C)CCNC(=O)CCn1ncc2c(Cl)cccc21,Percent Effect,"30.3 µM, […]",55.96%
COCCNC(=O)CCn1ncc2c(Cl)cccc21,Percent Effect,"30.3 µM, […]",-81.24%
CN(C)C(=O)CNC(=O)CCn1ncc2c(Cl)cccc21,Percent Effect,"30 µM, 30.03 µM",13.94%
CCN(CC)CC(=O)NCc1cccnc1-n1cnc2ccccc21,Percent Effect,"30.3 µM, […]",12.53%
Cc1nc(CNc2ccc(C(=O)NCc3ccco3)cc2C)no1,Percent Effect,"30.3 µM, […]",3.169%
COc1cc(N2CC[C@H](O)[C@@H]2Cc2cccnc2)ncn1,Percent Effect,"30.3 µM, […]",5.968%
COc1cc(N2CC[C@H](O)[C@@H]2Cc2ccccc2)ncn1,Percent Effect,"30.3 µM, […]",33.09%
COc1cc(N2CC[C@@H](O)[C@@H]2Cc2ccccc2)ncn1,Percent Effect,"30.3 µM, […]",51.86%
Cc1cc(C(=O)N2CC[C@@]3(C[C@@H](NS(C)(=O)=O)CCO3)C2)no1,Percent Effect,"30.3 µM, […]",13.02%
O=C(CCn1cncn1)NCCOc1cccc(Cl)c1,Percent Effect,"30.3 µM, […]",-12.3%
CC(=O)N1CCC(NC(C)c2cnn(-c3ccc(F)cc3F)c2C)CC1 (centres undefined),Percent Effect,"30.3 µM, […]",3.786%
Cc1c(C(C)NC2CCCC2)cnn1-c1ccc(F)cc1F (centres undefined),Percent Effect,"30.3 µM, […]",6.771%
Cc1c(C(C)NC2CCN(C(C)C)CC2)cnn1-c1ccc(F)cc1F (centres undefined),Percent Effect,"30.3 µM, […]",61.65%
CCN(CCOC)C(=O)c1ccc2c(c1)nc(N1CC[C@H](O)C1)n2C,Percent Effect,"30.3 µM, […]",20.98%
COc1c(CNCc2ccc3c(c2)OCCO3)c(C(C)C)nn1C,Percent Effect,30 µM,-2.541%
Cc1n[nH]c(CN2CCN(c3ncnc4scc(C)c34)CC2)c1Cl,Percent Effect,"30.3 µM, […]",71.39%
CCc1nc(C)c(CN2CCN(c3ncnc4c(C)csc34)CC2)[nH]1,Percent Effect,"30.3 µM, […]",24.01%
CCc1nc(C)c(CN2CCN(c3ncnc4scc(C)c34)CC2)[nH]1,Percent Effect,"30.3 µM, […]",-3.854%
Cc1ccccc1CCNC(=O)C1CC(=O)N(CC(F)(F)F)C1 (centres undefined),Percent Effect,"30 µM, 30.03 µM",9.865%
O=C(NCCn1ccnc1)N1CCCC1c1ccc2c(c1)OCCO2 (centres undefined),Percent Effect,30 µM,14.25%
CC(C)(C(=O)NCc1n[nH]c(=O)[nH]1)c1ccc(F)cc1,Percent Effect,"30.3 µM, […]",17.25%
Cc1cc(=O)n2nc(Oc3ccc(Cl)c(C)c3)sc2n1,Percent Effect,"30.3 µM, […]",74.91%
Cc1cc(=O)n2nc(Oc3ccc(F)c(F)c3)sc2n1,Percent Effect,"30.3 µM, […]",-0.08982%
Cc1cc(=O)n2nc(Oc3cc(Cl)cc(Cl)c3)sc2n1,Percent Effect,"30.3 µM, […]",-38.32%
COC(=O)NC1(C(=O)NCc2ccc(-c3ccn[nH]3)cc2)CCCC1,Percent Effect,"30.3 µM, […]",3.496%
CNC(=O)c1sccc1N(C)S(=O)(=O)c1ccc(Cl)cc1,Percent Effect,"30.3 µM, […]",77.15%
CCNC(=O)c1sccc1N(C)S(=O)(=O)c1ccc(Cl)cc1,Percent Effect,"30.3 µM, […]",2.943%
CC(C)NC(=O)c1sccc1N(C)S(=O)(=O)c1ccc(Cl)cc1,Percent Effect,"30 µM, 30.03 µM",7.242%
Cc1ccc(C(=O)NC(C)CN2CCCC2=O)c(=O)[nH]1 (centres undefined),Percent Effect,"30 µM, 30.03 µM",6.193%
Cc1ccc(C(=O)NCC(C)CN2CCCC2=O)c(=O)[nH]1 (centres undefined),Percent Effect,"30.3 µM, […]",59.27%
Cc1ccc(C(=O)NC(CN2CCCC2=O)c2ccccc2)c(=O)[nH]1 (centres undefined),Percent Effect,"30 µM, 30.03 µM",-14.78%
Nc1nc(N)c2c(n1)OC1(CCCN(Cc3nccs3)CC1)C2 (centres undefined),Percent Effect,"30.3 µM, […]",27.22%
Cc1nonc1CN(C)c1nc(-c2ccco2)nc2c1CCN(C)CC2,Percent Effect,"30.3 µM, […]",55.96%
Cc1cc(CN(C)c2nc(-c3ccco3)nc3c2CCN(C)CC3)on1,Percent Effect,"30.3 µM, […]",-83.89%
Cc1noc(CN(C)c2nc(-c3ccco3)nc3c2CCN(C)CC3)n1,Percent Effect,"30.3 µM, […]",-34.19%
Cc1cccc(CN2C(=O)CO[C@@H]3CN(Cc4cnn(C)c4)C[C@H]32)c1.O=C(O)C(F)(F)F.O=C(O)C(F)(F)F,Percent Effect,"30.3 µM, […]",15.94%
CC(C)(C)CNC(=O)c1ccc(C(=O)O)nc1,Percent Effect,"30.3 µM, […]",60.75%
CC(C)(C)CNC(=O)c1ccc(C(=O)O)cn1,Percent Effect,"30.3 µM, […]",-11.9%
CC(C)(C)CNC(=O)c1ccc(C(=O)O)cc1,Percent Effect,"30.3 µM, […]",40.51%
Cc1ccc(-c2ncc(CN3CCOC(c4ccco4)C3)s2)o1 (centres undefined),Percent Effect,"30.3 µM, […]",-6.468%
COC(=O)CCCN(C)C(c1cccnc1)c1ccc(F)cc1F (centres undefined),Percent Effect,"30.3 µM, […]",21.57%
CC(C)N1CC(c2ncc(-c3ccc4c(c3)OCCO4)[nH]2)CC1=O (centres undefined),Percent Effect,"30.3 µM, […]",26.45%
COc1ccccc1CCN[C@@H]1c2ccccc2C2(CCNCC2)[C@H]1O,Percent Effect,"30.3 µM, […]",35.47%
Cc1ccc(CCN[C@@H]2c3ccccc3C3(CCNCC3)[C@H]2O)s1,Percent Effect,"30.3 µM, […]",84.2%
O[C@H]1[C@H](NCCc2ccccn2)c2ccccc2C12CCNCC2,Percent Effect,"30.3 µM, […]",-16.64%
CNC(=O)[C@@H]1C[C@H]2CN(Cc3csc(C)n3)C[C@H]2N1C(C)C.O=C(O)C(F)(F)F.O=C(O)C(F)(F)F,Percent Effect,"30.3 µM, […]",29.27%
CC(C)C(C)N1Cc2cccc(NCC(=O)N(C)C)c2C1 (centres undefined),Percent Effect,"30.3 µM, […]",29.96%
CC(C)N1Cc2cccc(NCC(=O)N(C)C)c2C1,Percent Effect,"30.3 µM, […]",62.8%
CC(C)N1Cc2cccc(NCC(=O)N(C)C3CCCCC3)c2C1,Percent Effect,"30.3 µM, […]",17.74%
Cc1cc(NC(=O)NCC2COc3ccccc3C2)no1 (centres undefined),Percent Effect,30 µM,-28.91%
CN(C)C(=O)CO[C@@H]1CN(Cc2ccccc2F)[C@@H]2CCCO[C@@H]21.O=C(O)C(F)(F)F,Percent Effect,"30.3 µM, […]",10.19%
Fc1ccccc1CN1C[C@@H](OCc2ccncc2)[C@H]2OCCC[C@H]21.O=C(O)C(F)(F)F.O=C(O)C(F)(F)F,Percent Effect,"30 µM, 30.03 µM",54.27%
COc1ccc(CN2CCO[C@H]3[C@H](OCc4ccncc4)CC[C@@H]32)cc1.O=C(O)C(F)(F)F.O=C(O)C(F)(F)F,Percent Effect,"30.3 µM, […]",60.6%
Fc1ccc(CN2CCO[C@H]3[C@H](OCc4ccncc4)CC[C@@H]32)cc1.O=C(O)C(F)(F)F.O=C(O)C(F)(F)F,Percent Effect,"30.3 µM, […]",43.4%
Cc1cccc(CN2CCO[C@H]3[C@@H](OCc4ccncc4)CC[C@@H]32)n1.O=C(O)C(F)(F)F.O=C(O)C(F)(F)F.O=C(O)C(F)(F)F,Percent Effect,"30.3 µM, […]",12.49%
Fc1ccccc1CN1C[C@H](OCC2CCOCC2)[C@H]2OCCC[C@H]21.O=C(O)C(F)(F)F,Percent Effect,"30.3 µM, […]",-19.24%
Cn1cc(S(=O)(=O)N(Cc2ccc(F)cc2F)C2CC2)cc1C(N)=O,Percent Effect,"30.3 µM, […]",34.27%
CNS(=O)(=O)CC1CCCN1C(=O)c1ccc(C)c(C)c1 (centres undefined),Percent Effect,"30.3 µM, […]",-9.061%
